Most compounds without a hit are left out; they make up all but 11% or so of the library.
BAZ2B block: inhibitors of human BAZ2B bromodomain | Q9UIF8 | AID 504333 | actives 4.4% (n = 360,000) | Potency, µM (highest dose often 114 µM), inactives show at the top dose activity change, negative = inhibition, usual class: inhibitors | AlphaScreen BAZ2B-H3K14Ac peptide displacement; also: % is scaled to controls: 0 for no effect and ±100 for the full control effect; nearly all actives have a fitted effect of over 60% in size
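In this displacement format the biotinylated H3(5-23) peptide acetylated at Lys14 serves as ligand at 50 nM, with BAZ2B at 50 nM in PBS pH 7.4 containing 0.01% Tween-20. Donor and acceptor beads are 10 ug/mL final.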
L3MBTL1 inh: L3MBTL1 (human) inhibition; Q9Y468; AlphaScreen L3MBTL1–H3K9me1 peptide binding; Potency, µM (titrated, usually from 57.1 µM), inactives show at the highest dose activity, negative = inhibition, actives largely listed as inhibitors; actives 0.66% (n = 230,000); also: % is scaled to controls: 0 for no effect and ±100 for the full control effect; nearly all actives have a fitted effect of over 60% in size
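First, the protein-peptide complex forms for 30 min at room temperature (L3MBTL1 50 nM, biotinylated H3K9me1 peptide 75 nM). Next, compounds are pin-transferred and incubated 30 min. Finally, AlphaScreen beads are added and read after 30 min.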
G9a inh: blocks human histone lysine methyltransferase G9a | actives 8.8% (n = 350,000) | Q96KQ7 | G9a H3K9 monomethylation, AlphaScreen, 2 h | Potency, µM (titrated, usually from 102 µM), without a hit: at the top dose activity, negative = inhibition, most hits filed as inhibitors; also: % is scaled to controls: 0 for no effect and ±100 for the full control effect; nearly all actives have a fitted effect of over 75% in size
Target sequence (Q96KQ7 913-1193 limits assumed): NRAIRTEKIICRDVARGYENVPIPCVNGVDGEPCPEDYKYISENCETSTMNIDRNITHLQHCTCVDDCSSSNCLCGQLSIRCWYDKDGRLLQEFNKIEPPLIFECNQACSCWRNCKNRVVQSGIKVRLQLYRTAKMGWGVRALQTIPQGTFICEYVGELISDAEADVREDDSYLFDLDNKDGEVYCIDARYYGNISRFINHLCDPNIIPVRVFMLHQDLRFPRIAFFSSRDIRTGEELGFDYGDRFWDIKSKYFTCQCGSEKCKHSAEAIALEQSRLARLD
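Step 1: enzyme (final 20 nM) with compound, 15 min RT. Step 2: substrate peptide 500 nM and SAM 20 uM, 2 h RT. Step 3: anti-H3K9me1 antibody and AlphaScreen beads, 10 min, then plate read.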
JMJD2A Tudor: JMJD2A Tudor domain (human) inhibition; O75164; AlphaScreen JMJD2A-Tudor / H3K4me3 peptide binding; Potency, µM (titrated, usually from 114 µM), for inactives: at the highest dose activity change, negative = inhibition, most hits filed as inhibitors; actives 4.4% (n = 390,000); AID 504339; also: % is scaled to controls: 0 for no effect and ±100 for the full control effect; nearly all actives have a fitted effect of over 50% in size
HP1b chromo inh: HP1-beta chromodomain-methylated histone interaction inhibition | AlphaScreen HP1-beta / biotin-H3K9me3 peptide binding | P83916 | AID 540317 | Potency, µM (series often up to 114 µM), for the others: at the top dose activity change, negative = inhibition, actives largely listed as inhibitors | actives 0.56% (n = 390,000); also: nearly all actives have a fitted effect of over 70% in size
Target sequence (P83916 whole entry, looked up): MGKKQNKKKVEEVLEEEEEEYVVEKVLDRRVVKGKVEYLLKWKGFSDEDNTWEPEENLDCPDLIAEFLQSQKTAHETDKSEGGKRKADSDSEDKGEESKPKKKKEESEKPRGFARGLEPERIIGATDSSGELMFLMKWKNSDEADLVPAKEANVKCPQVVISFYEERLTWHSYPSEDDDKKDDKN
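AlphaScreen: HP1-beta (50 nM) preformed 30 min with biotin-H3(1-18)K9me3 peptide (50 nM) in PBS pH 7.4, 0.01% Tween-20. Compound added for 30 min at RT, then streptavidin donor/nickel chelate acceptor beads (10 ug/mL) for 30 min.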
The depositor's hits bear a star; ? = inconclusive; nt = no result given; ! = repeats disagree; [ ] = another dose, or the depositor's remark. Calls follow the shape of the dose curve; as a rule, active = well fitted inhibition curve with a large enough effect; inconclusive = small, poorly fitted or top-dose-only effect; inactive = no such curve, though single readings can be large or run the other way. Potency is read from the fitted curve at half-maximal effect.

SMILES	BAZ2B block	L3MBTL1 inh	G9a inh	JMJD2A Tudor	HP1b chromo inh
O=C(c1ccco1)N1CCC2(CC1)CN(Cc1ccncc1)C2	nt	nt	9%[12.7 µM]	nt	nt
COc1ccc(CCNC(=O)CCc2c(C)nc3c(-c4ccc(F)cc4)c(C)nn3c2C)cc1OC	-25%	nt	16%[59 µM]	-9%	48%
NCCc1c(Cc2ccccc2)[nH]c2ccccc12	nt	nt	nt	-20%	-7%
Nc1ncnc2c1ncn2[C@@H]1O[C@H](COP(=O)(O)CP(=O)(O)O)[C@@H](O)[C@H]1O	nt	nt	38%[59 µM]	79µM*	20%
Cc1[nH]c2ccc(O)cc2c1CCN	-38%	-11%	3.5µM*	?	-18%
O=C1NC(=O)C(=Cc2cn(CCOc3ccc4c(c3)OCO4)c3ccccc23)C(=O)N1	-8%	nt	?	-24%	38%
Oc1c(Br)c(Br)c(Br)c(Br)c1Br	56µM*	-12%	5%[0.501 µM]	?	-23%
CC1=CC(=O)C2=C(C)C[C@@H](O)[C@@H]3[C@@H](OC(=O)[C@H]3C)[C@H]12	nt	nt	23%[21.5 µM]	nt	nt
COC(=O)CSc1n[nH]c(=S)s1	-28%	5%	7.9µM*	?	28µM*
O=C1NC(=O)N(c2ccc(Cl)cc2)C(=O)/C1=C\c1ccc(Sc2nc3ccccc3[nH]2)o1	28µM*	?	3.2µM*	10µM*	40µM*
COc1ccc2[nH]c(C)c(CCNCc3cn(C)c4ccccc34)c2c1	18µM*	?	7.1µM*	3.2µM*	-60%
COc1cc(OC)c(OC)cc1CN1CCN(C(=O)Cc2ccccc2)CC1	?	0%	7.9µM*	18µM*	?
COc1ccc(C(O)P(=O)(OCC(C)C)c2ccc(N(C)C)cc2)c(OC)c1 (stereo unspecified)	-17%	nt	?	-16%	18%
CC(=O)Oc1ccc(Cl)c2cccnc12	nt	nt	-8%[2.33 µM]	nt	nt
O=C(Cn1c(=O)oc2cc(S(=O)(=O)N3CCCC3)ccc21)Nc1cccc(C(F)(F)F)c1	29%	51%	-34%[59 µM]	-11%	12%
CCn1cc(C(=O)O)c(=O)c2ccc(C)nc21	79µM*	-1%	8.9µM*!	-17%	6%
CC1(C)N(O)C2CCCCC2N1O (stereo unspecified)	-9%	14%	8.9µM*	2.8µM*	48%
COCC(=O)N(c1c(C)cccc1C)C(C)C(=O)OC (stereo unspecified)	nt	nt	3%[12.7 µM]	nt	nt
NC(N)=NOCC[C@H](N)C(=O)O	nt	nt	32µM*!	nt	nt
CCN1C(=NCCCOC(C)C)N[C@@H](c2ccccc2)[C@H](C(=O)OC)[C@H]1C	8%	4%	14%[12.7 µM]	?	4%
N[C@@H](Cc1cc(Br)c(O)c(Br)c1)C(=O)O	-7%	?	35µM*	nt	nt
Cn1cc(/C=C2\C(=O)NC(=O)N(c3ccccc3)C2=O)c2ccccc21	-21%	nt	-1%	-32%	137%
Cc1ccccc1Nc1c(-c2ccc(Br)cc2O)nc2sccn12	22µM*	nt	?	?	2%
CCOC(C(=O)OCCC[N+](C)(CC)CC)(c1ccccc1)c1ccccc1	-20%	nt	-4%[59 µM]	-4%	15%
C=CCN1C(=O)/C(=C/c2ccc(Br)s2)C(=O)NC1=S	56µM*	-10%	3.2µM*	45µM*	-13%
SMILES	BAZ2B block	L3MBTL1 inh	G9a inh	JMJD2A Tudor	HP1b chromo inh
Cc1cccc(N=Nc2ccc(N(C)C)cc2)c1	7.1µM*	nt	8.9µM*	14µM*	11µM*
CCC(CC)NC1CCCCC1OC (stereo unspecified)	?	6%	?	50µM*	19%
Cc1cc(C=C2C(=O)N(C)C(=S)N(C)C2=O)c(C)n1C1CCCCC1	?	-14%	35µM*	-36%	7%
CCN1CCN(CC(c2ccccc2)c2ccccc2)CC1	10µM*	-6%	?	0.79µM*	?
COc1cc2c(ccc3c4cc(OC)c(OC)cc4c[n+](C)c23)cc1O	nt	nt	nt	-26%	20%
O=C1CC(c2ccccc2)CC(O)=C1C=NCCN1CCN(C(=O)Cc2ccccc2)CC1 (stereo unspecified)	10%	nt	79µM*	-11%	44%
O=C1OC(=O)C2C3CCC(O3)C12 (stereo unspecified)	-5%	3%	-2%[59 µM]	nt	nt
c1ccc(CN2CCN(Cc3ccc4ccccc4c3)CC2)cc1	28µM*	-4%	1.4µM*	0.79µM*	?
CN(Cc1ccccc1)C(=O)c1ccc(NC(=O)C2CCN(C(=O)OC(C)(C)C)CC2)cc1	nt	0%	nt	?	-12%
O=C1C2CCCN2C(c2cccnc2)N1c1ccc(Cl)cc1 (stereo unspecified)	8%	8%	-25%	-14%	41%
Cc1cc(N2CCOCC2)ccc1/C=C1\C(=O)NC(=O)N(c2ccccc2)C1=O	?	0%	-34%[12.7 µM]	-1%	49%
CN(C)C(=O)Oc1ccc[n+](C)c1	5%	-2%	4%[59 µM]	-5%	32%
NNc1n[nH]c(=S)n1N	?	nt	25µM*	-10%	53%
CCOC(=O)C1(CCOc2ccccc2)CCN(Cc2cnc(SC)nc2)CC1	?	-5%	50µM*	0%	64%
CCN1C[C@]2(COC(=O)c3ccccc3N3C(=O)CC(C)C3=O)CC[C@H](OC)[C@@]34C5C[C@@H]6[C@@H](OC)C[C@@](O)(C5[C@H]6OC)[C@](O)([C@@H](OC)C23)[C@@H]14 (stereo partly specified)	nt	nt	28%[59 µM]	nt	nt
CCOP(=O)(OCC)/C(=N/OC(=O)c1ccc(Cl)cc1Cl)C(N)=O	-2%	7%	50µM*	-3%	76%
COc1ccc(CCNCc2ccc(OC)c(OC)c2OC)cc1	79µM*	nt	14µM*	3.2µM*	?
c1ccc(N2CCC3(CCNCC3)CC2)cc1	nt	nt	-3%[12.7 µM]	nt	nt
CCOC(=O)c1ccc(N2C(=O)CC(N3CCC(O)(c4ccc(Br)cc4)CC3)C2=O)cc1 (stereo unspecified)	28%	nt	50µM*	-4%	48%
Cc1ccc(/C=C2\C(=O)NC(=O)N(CCc3ccc(F)cc3)C2=O)s1	-11%	nt	?	-2%	31%
NCC(CP(=O)(O)O)c1ccc(Cl)cc1 (stereo unspecified)	nt	nt	4%[59 µM]	nt	nt

Source: PubChem BioAssay (National Center for Advancing Translational Sciences (NCATS))
